Laboratory results published in PMC5540273 (PLoS ONE, 2017).
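Further: KINOMEscan kinase panel screen.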

What follows are compounds tested on T1, YANK1. Details: concentration: 1 μM, replicates: in singlicate; n = 1.
T1 construct: gene STK32A
With `O=C(Nc1cccc(-c2nn3ccccc3c2-c2ccnc(Nc3cccc(F)c3)n2)c1)c1c(F)ccc(F)c1Cl` [GSK357952] the “%Inh” value was 34%. `c1ccc(-c2cnc3nccnn23)cc1` [AH20685] was tested, and the “%Inh” value was 6%. `CN(c1ccc(NC(=O)Nc2cc(C(F)(F)F)ccc2F)cc1)c1ccnc(Nc2ccc(S(N)(=O)=O)cc2)n1` [GW809893] was tested, and the “%Inh” value was 17%. For `O=C(Nc1n[nH]c2cc(-c3ccoc3)ccc12)C1CC1` [SB-738481], the “%Inh” value was 0%. For `C[C@@H]1CC[C@@H](C(=O)Nc2ccccc2)CN1c1cc(-c2ccc3c(N)n[nH]c3c2)nc(N)n1` [GSK2286062], the “%Inh” value was 15%. For `O=C(Nc1cccc(-c2nn3ncccc3c2-c2ccnc(Nc3ccccc3)n2)c1)c1c(F)cccc1F` [GSK198271], the “%Inh” value was 63%. For `COc1cccc(NC(=O)NC2CCN(c3ccnc(Nc4cc(OC)c(OC)c(OC)c4)n3)C2)c1` (stereo not shown) [GSK1379763], the “%Inh” value was 1%. With `CN1CCN(CCCNc2nccc(-c3c(-c4ccc(F)cc4)nn4cc(C(F)(F)F)ccc34)n2)CC1` [GW621581] the “%Inh” value was 0%. With `Nc1n[nH]c2cnc(-c3ccccc3)cc12` [SB-642124] the “%Inh” value was 12%. In the case of `Cc1occc1-c1ncc(OC[C@@H](N)Cc2c[nH]c3ccccc23)cc1-c1ccc2[nH]nc(C)c2c1.O=C(O)C(F)(F)F` [GSK682037], the “%Inh” value is reported as 96.5%. In the case of `Cl.NC(=O)c1cccc(Nc2nccc(Nc3ccc(Oc4c(Cl)cccc4Cl)c(Cl)c3)n2)c1` [GW659009], the “%Inh” value is reported as 4%. For `CCCCc1nn2ncccc2c1-c1ccnc(Nc2ccc(N3CCN(C)CC3)cc2)n1` [GW684941], the “%Inh” value was 78%. For `CCc1ccc(-c2ccc3c(c2)-c2c(cnn2C)S(=O)(=O)N3C)cc1`, the “%Inh” value was 1%. For `c1ccc(-c2n[nH]cc2Nc2ccnc3ccccc23)nc1` [GW694077], the “%Inh” value was 0%. With `c1ccc(Oc2ccc(Nc3ccnc4cc(-c5ccc(CNCCN6CCOCC6)o5)ccc34)cc2)nc1` [GW567145] the “%Inh” value was 0%. With `Cn1cc(-c2[nH]c3cc(NC(=O)[C@H](N)C4CCCCC4)cc4c3c2C=NNC4=O)cn1` the “%Inh” value was 16%. In the case of `FC(F)(F)c1ccc(/C=C/c2cncnc2Nc2ccc3[nH]c(Cc4ccccc4)nc3c2)cc1` [GW709199], the “%Inh” value is reported as 0%. `COc1cc2c(cc1OCCN1CCNCC1)ncc1c3ccc(C#N)cc3[nH]c21` was tested, and the “%Inh” value was 5%. For `CC(=O)N1CCN(c2ccc(Nc3nccc(-c4sc(C(C)C)nc4-c4cccc(NS(=O)(=O)c5cccc(Cl)c5)c4)n3)cn2)CC1` [GSK1660437], the “%Inh” value was 3%. `Cc1ccc(F)c(C(=O)Nc2cccc(-c3nn4ccccc4c3-c3ccnc(Nc4cccc(F)c4)n3)c2)c1F` [GSK361061] was tested, and the “%Inh” value was 6%. `Cc1cccc(NC(=O)Nc2ccc(Oc3ncnc4ccn(C)c34)cc2)c1` was tested, and the “%Inh” value was 0%. `COc1cc(Nc2nccc(N3CCC(NC(=O)Nc4cccc(C(C)=O)c4)C3)n2)cc(OC)c1OC` (stereo not shown) [GSK1379753] was tested, and the “%Inh” value was 14%. In the case of `C[C@@H](Oc1cc(-n2cnc3cc(-c4ccnc(NCCS(C)(=O)=O)c4)ccc32)sc1C(N)=O)c1ccccc1Cl` [GSK907232], the “%Inh” value is reported as 6%. With `COC(=O)Nc1nc2cc(Oc3ccc(NC(=O)Nc4cc(C(F)(F)F)ccc4F)cn3)ccc2[nH]1.Cl.Cl` [GW681170] the “%Inh” value was 9%. In the case of `Nc1ncnc2c1nc(-c1ccccc1)n2-c1ccccc1` [SKF-97293], the “%Inh” value is reported as 3%. `NCCCC(NC(=O)c1cc(Br)c(-c2ccnc3[nH]ccc23)s1)c1ccccc1.O=C(O)C(F)(F)F.O=C(O)C(F)(F)F` (stereo not shown) [GSK1287544] was tested, and the “%Inh” value was 0%. In the case of `CSc1cccc2c(-c3ccncn3)c(-c3ccc(F)cc3)nn12` [GW514786], the “%Inh” value is reported as 23%. For `CC(C)c1nc(-c2cccc(NS(=O)(=O)c3c(F)cccc3F)c2F)c(-c2ccnc(Nc3ccc(N4CCOCC4)nc3)n2)s1` [GSK2008607], the “%Inh” value was 14%. With `Cc1cccc(Nc2nc(N[C@H]3CCNC3)ncc2C(N)=O)c1.Cl` [GSK2197149] the “%Inh” value was 19%. For `Nc1ncc(-c2ccc3nccc(-c4ccncc4)c3c2)cc1S(=O)(=O)N1CCOCC1` [GSK1627798], the “%Inh” value was 4%. For `COc1ccc(CNC(=O)NC2CCN(c3ccnc(Nc4ccc(F)cc4)n3)CC2)cc1` [GSK1379788], the “%Inh” value was 7%. `O=C(Nc1n[nH]c2nc(-c3ccc(O)cc3)ccc12)C1CC1` [SB-710363] was tested, and the “%Inh” value was 0%. `CC(C)(C)c1ccc2nccc(Nc3cccc(O)c3)c2c1` [GW856795] was tested, and the “%Inh” value was 0%. For `COc1cc(Nc2nccc(-c3c(-c4cccc(NC(=O)c5c(F)cccc5F)c4)nn4ccccc34)n2)cc(OC)c1OC` [GSK323521], the “%Inh” value was 11%. With `O=c1[nH]cc(-c2ccc(N3CCOCC3)cc2)c2sc(-c3cn[nH]c3)cc12` [GSK2276055] the “%Inh” value was 8%. `COc1cccc(-c2ccc3c(NC(=O)C4CC4)n[nH]c3n2)c1` [SB-710903] was tested, and the “%Inh” value was 0%. In the case of `Nc1ncc(-c2cccnc2)c2scc(-c3ccc4c(c3)CCN4C(=O)Cc3ccccc3)c12` [GSK683281], the “%Inh” value is reported as 21%.
